Bioassay records: PubChem BioAssay, National Center for Advancing Translational Sciences (NCATS)
Shown are actives, neighbours in structure and some others; about 9.5% of the full set was active somewhere.
SARS PLP yeast: qHTS of Yeast-based Assay for SARS-CoV PLP | Potency, µM (highest dose often 32.9 µM), without a hit: at the highest dose activity, positive = growth rescue, hits mostly activators | 330,000 tested, 0.19% active | S. cerevisiae expressing SARS-CoV PLpro, growth rescue; also: 0% is about no effect; nearly all actives have a fitted effect of over 55% in size
Pf growth 48h: Primary qHTS for delayed death inhibitors of the malarial parasite plastid, 48 hour incubation | Potency, µM (titrated, usually from 28.7 µM), without a hit: at the highest dose activity change, negative = inhibition, most hits filed as inhibitors | P. falciparum luciferase growth in erythrocytes, 48 h | 310,000 tested, 5.9% active; active = well fitted inhibition curve with a large enough effect; inconclusive = small, poorly fitted or top-dose-only effect, or another doubt; inactive = no such curve, though single readings can be large or run the other way; also: % is scaled to controls: 0 for no effect and ±100 for the full control effect
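Firefly luciferase activity from engineered P. falciparum reports growth; inhibitors lower the luminescent signal. Cultures contained 2% hematocrit erythrocytes at 0.1% final parasitemia.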
RE007 growth inh: qHTS Assay for Inhibitors of the HIV-1 protein Vpr; S. pombe RE007 Vpr strain, BacTiter-Glo ATP luminescence, 24 h; Potency, µM (titrated, usually from 92.2 µM), for the others: at the top dose activity change, negative = less growth, hits mostly inhibitors; 360,000 tested, 0.21% active; active = well fitted falling curve with a large enough effect; inconclusive = small, poorly fitted or top-dose-only effect; inactive = no such curve, though single readings can be large or run the other way; also: % is scaled to controls: 0 for no effect and ±100 for the full control effect; nearly all actives have a fitted effect of over 50% in size
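Fission yeast strain RE007, carrying one chromosomally integrated HIV-1 vpr copy, was seeded at OD 0.01 in PMG+AL medium with 23 nL pinned compound. After 24 h at 30 °C and 99% humidity, viability was read by BacTiter-Glo luminescence.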
NS1 inh: qHTS Assay for Inhibitors of Influenza NS1 Protein Function; Potency, µM (highest dose often 46.1 µM), for the others: at the highest dose activity, positive = more growth; 270,000 tested, 0.4% active; also: actives are rising curves; nearly all actives have a fitted effect of over 50% in size
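In this qHTS, NS1 from influenza A is expressed in budding yeast, where it slows growth. Cells are switched from glucose to 2% galactose medium (pH 6.0, -URA), treated with compound, and growth recovery is read at OD600.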
Pf growth 96h: Primary qHTS for delayed death inhibitors of the malarial parasite plastid, 96 hour incubation; P. falciparum luciferase reporter growth, 96 h; 320,000 tested, 6.9% active; Potency, µM (top dose mostly 28.7 µM), for the others: at the highest dose activity change, negative = inhibition, hits mostly inhibitors; active = well fitted inhibition curve with a large enough effect; inconclusive = small, poorly fitted or top-dose-only effect, or another doubt; inactive = no such curve, though single readings can be large or run the other way; also: % is scaled to controls: 0 for no effect and ±100 for the full control effect
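96 h incubation, 37 C, 5% CO2, of luciferase-reporter P. falciparum-infected RBCs (2% hematocrit, 0.05% parasitemia final) with test compounds; endpoint luminescence.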
* = called active by the depositor; ? = inconclusive; · = no result given. Unless noted, calls follow the shape of the full dose curve. Potency is read from the fitted curve at half-maximal effect.

SMILES | SARS PLP yeast | Pf growth 48h | RE007 growth inh | NS1 inh | Pf growth 96h
Cc1nc2ccccc2c(N)c1C(=O)/C=C/c1ccccc1 | 1.6% | 5.86µM* | -0.7% | -9.2% | ?
Cc1csc(NC(=O)C2CCCN(S(=O)(=O)c3cnc[nH]3)C2)n1 (configuration not stated) | 0.7% | · | 11.5% | ? | 11.7µM*
CC(C)(C)c1ccc(S(=O)(=O)N2CCN(CC(=O)N3CC(=O)Nc4ccccc43)CC2)cc1 | -1.1% | 11.7µM* | -9.1% | · | ?
CCSC1=NCCN1C(=O)c1ccc(S(=O)(=O)N(C)C)cc1 | -1.5% | 3.0% | ? | · | -9.4%
Cc1ccc(NC(=S)N(CCCN(C)C)Cc2cc3cc4c(cc3[nH]c2=O)OCO4)c(C)c1 | 0.8% | 9.28µM* | 17.3% | -1.2% | ?
COc1ccc(NC(=O)CN(C)C(=O)C(C)Oc2ccc(Br)cc2)cc1 (configuration not stated) | -1.0% | 10.1% | -6.9% | · | -6.5%
C=CCNC(=O)c1sc(=S)n(-c2ccc(C(=O)OCC)cc2)c1N | -15.3% | 10.5% | 5.5% | -76.3% | 2.94µM*
COCCNC(=O)CN1N=C(c2ccc(OC)cc2)CCC1=O | 1.0% | 23.6% | 85.8% | 3.3% | 9.2%
Cc1ccc(CN2CCN(CC(=O)N/N=C/c3ccc(C)o3)CC2)cc1 | ? | 33.1% | -26.9% | 10.0% | 30.0%
CC1=CC(=O)C(Sc2ccc(C)cc2)=CC1=O | · | · | 22.4µM* | · | ·
C[C@@]12C(=O)N(c3cccc(F)c3)C(=O)N1[C@H](c1ccc(Cl)cc1)[C@@H]1C(=O)N(C3CCCCC3)C(=O)[C@@H]12 | -2.2% | 11.7µM* | 12.7% | · | -6.8%
CN(CCc1ccccn1)C(=O)CC1C(=O)NCCN1Cc1ccc(-c2ccccc2)cc1 (configuration not stated) | -2.8% | ? | ? | -2.1% | 11.7µM*
CC1Cc2ccccc2N1S(=O)(=O)c1cccc(C(=O)NCCCn2ccnc2)c1 (configuration not stated) | 1.9% | ? | -4.0% | · | ?
Cc1ccc(-c2nnc(N3CCN(c4ccccn4)CC3)c3ccccc23)cc1 | -3.0% | 13.1µM* | -26.3% | -83.4% | -9.4%
COc1ccccc1-c1nnc(Sc2nc([N+](=O)[O-])nn2C)o1 | 13.9% | · | -2.8% | 11.2% | 1.85µM*
Cc1onc(-c2c(F)cccc2Cl)c1C(=O)N=C(N)N1CCCC1 | 2.9% | 6.3% | -26.0% | 7.3% | -9.7%
COc1ccccc1OCc1cc(C(=O)N2CCN(C)C(c3ccccc3)C2)no1 (configuration not stated) | -11.0% | ? | 0.4% | · | 3.4%
O=C1CSc2ccc(C(=O)O)cc2N1 | 1.3% | 3.1% | 4.6% | 6.9% | 11.7µM*
COCCCN(C(=O)CCOc1ccc(C(C)(C)C)cc1)c1c(N)n(Cc2ccccc2)c(=O)[nH]c1=O | -5.3% | 13.1µM* | 7.2% | · | ?
Cc1[nH]n(C)c(=O)c1[N+](=O)[O-] | 1.2% | 1.5% | 23.5% | 4.4% | 34.8%
Cc1cc(C(=O)CSc2nc(N)cc(=O)[nH]2)c(C)n1-c1ccc(OC(F)F)cc1 | 2.7% | -9.5% | 1.3% | 7.2% | -16.5%
O=C(NNC(=O)c1c(O)c2ccccc2[nH]c1=O)c1ccccc1 | -21.2% | 26.4% | 9.6% | -16.1% | ?
CCN1CCN(c2ccc(S(=O)(=O)N3CCCCC3)cc2NC(=O)Cc2c(F)cccc2Cl)CC1 | 1.7% | ? | -2.7% | 10.2% | 13.1µM*
CCS(=O)(=O)N1CCC(N2CCC(C)CC2)CC1 | 2.8% | 6.8% | -1.8% | 2.6% | 17.7%
Cc1ccccc1CN(C)C(=O)[C@H](Cc1ccccc1)NC(=O)c1ccco1 | 14.9% | ? | 12.0% | · | 8.28µM*
SMILES | SARS PLP yeast | Pf growth 48h | RE007 growth inh | NS1 inh | Pf growth 96h
Cc1cccc(C(=O)NC(=S)N2CCN(C(=S)NC(=O)c3cccc(C)c3)CC2)c1 | -5.6% | -12.4% | 8.2% | 4.5% | ?
O=C(CNC(=O)N1CC(=O)Nc2ccccc21)NCCc1c[nH]c2ccccc12 | -3.8% | 5.6% | -6.1% | 8.8% | -9.2%
Cc1ccc(C(=O)N2CCN(c3ccc([N+](=O)[O-])c(NCc4cccnc4)c3)CC2)cc1 | -3.1% | 8.28µM* | 5.1% | -12.1% | 3.7µM*
Cc1ccc(S(=O)(=O)CCC(=O)c2cccc([N+](=O)[O-])c2)cc1 | -24.3% | 6.0% | 5.62µM* | -139.5% | 32.7%
CCN(CC)S(=O)(=O)c1ccc(OC)c(NC(=O)c2ccc(N3CCCC3=O)cc2)c1 | -3.0% | ? | -14.1% | · | 9.28µM*
O=C(c1cc(S(=O)(=O)N2CCOCC2)ccc1Cl)N1CCC(Cc2ccccc2)CC1 | -4.9% | ? | -18.9% | · | ?
